# Source: PMC7862700, “An all-to-all approach to the identification of sequence-specific readers for epigenetic DNA modifications on cytosine”
# What was measured:
# Assay in all cases: DAPPL (digital affinity profiling via proximity ligation, sequencing); 10 mM Tris-HCl pH 7.5, 50 mM NaCl, 1 mM DTT, 4% glycerol, room temperature, 30 min; GST-TFs on glutathione beads, 16-mer random dsDNA library, 0.1% formaldehyde crosslink after washing; high values mean tight binding
# Conditions in all cases: protein: recombinant; tags: N-terminal GST; dsDNA, one strand shown
# FLI1 = biological target: T1, FLI1 (Homo sapiens, UniProt Q01543 1-452)
# T1 sequence: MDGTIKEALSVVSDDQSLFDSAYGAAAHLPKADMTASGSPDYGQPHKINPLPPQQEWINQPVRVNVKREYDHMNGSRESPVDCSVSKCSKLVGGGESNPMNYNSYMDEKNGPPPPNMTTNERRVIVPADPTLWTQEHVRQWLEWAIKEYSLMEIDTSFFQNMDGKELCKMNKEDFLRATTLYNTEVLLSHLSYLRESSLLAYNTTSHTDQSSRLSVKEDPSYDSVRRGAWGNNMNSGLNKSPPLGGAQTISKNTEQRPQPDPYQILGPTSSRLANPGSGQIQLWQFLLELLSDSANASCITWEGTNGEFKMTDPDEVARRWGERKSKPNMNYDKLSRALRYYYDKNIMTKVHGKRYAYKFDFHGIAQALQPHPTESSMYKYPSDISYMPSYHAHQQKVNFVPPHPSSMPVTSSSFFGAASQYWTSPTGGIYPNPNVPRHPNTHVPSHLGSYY
# Method in brief: (§1)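 GST fusions of human transcription factors were expressed in yeast and captured with glutathione beads. Once given DNA barcodes and pooled alongside a tag-only sample, they were incubated for 30 min at room temperature with 200 nmole of a random double-stranded 16-mer DNA library in Tris/NaCl/DTT/glycerol buffer, then washed, crosslinked (0.1% formaldehyde), proximity-ligated, PCR-amplified and sequenced on an Illumina NextSeq500. The binding signal of each hexamer is its read frequency for a factor divided by its frequency for the tag-only sample.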
# ELK1 = biological target: T2, ELK1 (Homo sapiens, UniProt P19419 1-428)
# T2 sequence: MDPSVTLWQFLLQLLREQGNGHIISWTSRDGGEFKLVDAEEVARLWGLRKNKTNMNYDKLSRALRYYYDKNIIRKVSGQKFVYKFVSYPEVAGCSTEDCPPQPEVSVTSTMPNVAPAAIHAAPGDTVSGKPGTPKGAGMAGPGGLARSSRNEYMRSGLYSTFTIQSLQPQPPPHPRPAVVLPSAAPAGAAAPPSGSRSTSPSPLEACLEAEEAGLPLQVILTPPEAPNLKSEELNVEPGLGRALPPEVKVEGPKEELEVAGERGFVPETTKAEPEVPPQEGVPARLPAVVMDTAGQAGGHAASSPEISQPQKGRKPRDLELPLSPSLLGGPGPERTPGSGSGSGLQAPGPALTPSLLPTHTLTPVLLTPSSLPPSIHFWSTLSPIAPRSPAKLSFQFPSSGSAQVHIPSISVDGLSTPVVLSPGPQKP
# Method in brief: as §1
# GABPA = biological target: T3, GABPA (Homo sapiens, UniProt Q06546 1-454)
# T3 sequence: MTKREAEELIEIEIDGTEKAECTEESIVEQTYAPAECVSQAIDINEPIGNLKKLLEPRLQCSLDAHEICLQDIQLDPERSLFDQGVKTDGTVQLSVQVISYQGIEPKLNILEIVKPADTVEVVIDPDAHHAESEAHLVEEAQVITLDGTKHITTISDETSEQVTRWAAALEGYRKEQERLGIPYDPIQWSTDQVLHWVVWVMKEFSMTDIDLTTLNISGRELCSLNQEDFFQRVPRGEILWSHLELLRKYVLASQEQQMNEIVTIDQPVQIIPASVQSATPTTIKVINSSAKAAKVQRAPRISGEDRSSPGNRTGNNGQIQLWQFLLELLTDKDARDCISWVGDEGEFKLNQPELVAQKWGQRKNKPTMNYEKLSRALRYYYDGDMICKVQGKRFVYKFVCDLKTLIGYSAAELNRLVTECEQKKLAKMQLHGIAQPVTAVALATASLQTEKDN
# Method in brief: as §1
# ERG = biological target: T4, ERG (Homo sapiens, UniProt P11308 1-479)
# T4 sequence: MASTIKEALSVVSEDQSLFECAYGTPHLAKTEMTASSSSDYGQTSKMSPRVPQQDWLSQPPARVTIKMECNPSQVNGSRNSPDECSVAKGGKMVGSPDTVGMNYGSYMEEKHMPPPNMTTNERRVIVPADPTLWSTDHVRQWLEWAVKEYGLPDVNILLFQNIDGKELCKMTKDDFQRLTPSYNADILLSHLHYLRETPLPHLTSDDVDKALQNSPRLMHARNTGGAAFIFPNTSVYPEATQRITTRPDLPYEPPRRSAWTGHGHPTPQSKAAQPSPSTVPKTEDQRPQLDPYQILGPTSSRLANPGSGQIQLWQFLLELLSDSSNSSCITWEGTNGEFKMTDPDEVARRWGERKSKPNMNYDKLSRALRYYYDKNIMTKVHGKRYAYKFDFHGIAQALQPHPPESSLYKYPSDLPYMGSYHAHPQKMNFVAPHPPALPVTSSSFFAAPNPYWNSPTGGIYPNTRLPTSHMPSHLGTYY
# Method in brief: as §1
# ELF1 = ELF1 (Homo sapiens, UniProt P32519 1-619)
# Sequence of ELF1 (P32519 whole entry): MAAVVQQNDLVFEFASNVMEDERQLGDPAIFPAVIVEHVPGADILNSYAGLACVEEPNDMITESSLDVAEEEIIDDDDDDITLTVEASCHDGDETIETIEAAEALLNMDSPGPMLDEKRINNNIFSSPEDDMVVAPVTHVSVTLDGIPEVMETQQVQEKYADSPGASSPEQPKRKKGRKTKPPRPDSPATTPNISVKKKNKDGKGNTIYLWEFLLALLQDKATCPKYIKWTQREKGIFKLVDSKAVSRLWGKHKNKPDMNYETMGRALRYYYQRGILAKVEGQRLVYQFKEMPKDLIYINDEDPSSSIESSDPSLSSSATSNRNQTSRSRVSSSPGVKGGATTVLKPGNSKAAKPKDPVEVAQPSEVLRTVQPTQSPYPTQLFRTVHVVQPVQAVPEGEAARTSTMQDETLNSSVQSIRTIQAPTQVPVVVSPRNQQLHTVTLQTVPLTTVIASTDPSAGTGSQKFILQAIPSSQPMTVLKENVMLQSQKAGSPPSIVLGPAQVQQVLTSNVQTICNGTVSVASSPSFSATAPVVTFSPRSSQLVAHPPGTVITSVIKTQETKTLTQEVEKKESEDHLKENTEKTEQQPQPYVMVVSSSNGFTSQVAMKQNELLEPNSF
# Method in brief: as §1
# EHF = biological target: T5, EHF (Homo sapiens, UniProt Q9NZC4 1-300)
# T5 sequence: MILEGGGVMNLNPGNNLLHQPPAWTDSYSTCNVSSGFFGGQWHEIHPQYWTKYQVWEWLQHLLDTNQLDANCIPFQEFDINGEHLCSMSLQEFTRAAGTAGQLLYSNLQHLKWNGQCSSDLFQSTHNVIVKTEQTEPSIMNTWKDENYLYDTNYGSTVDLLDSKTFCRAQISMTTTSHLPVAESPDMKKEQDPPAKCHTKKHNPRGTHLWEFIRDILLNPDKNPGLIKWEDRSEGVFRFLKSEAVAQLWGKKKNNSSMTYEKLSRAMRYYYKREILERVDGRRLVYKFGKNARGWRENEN
# Method in brief: as §1
# SPI1 = SPI1 (Homo sapiens, UniProt P17947 1-270)
# Method in brief: as §1
# SPIB = SPIB (Homo sapiens, UniProt Q01892 1-262)
# Sequence of SPIB (Q01892 whole entry): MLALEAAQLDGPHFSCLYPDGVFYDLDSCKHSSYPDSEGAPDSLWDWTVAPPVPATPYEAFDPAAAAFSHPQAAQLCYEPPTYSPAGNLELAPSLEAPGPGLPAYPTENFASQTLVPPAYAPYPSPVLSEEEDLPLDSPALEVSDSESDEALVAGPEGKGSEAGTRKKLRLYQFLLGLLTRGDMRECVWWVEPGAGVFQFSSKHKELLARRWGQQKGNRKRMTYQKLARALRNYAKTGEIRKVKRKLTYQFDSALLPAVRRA
# Method in brief: as §1
# ELK3 = biological target: T6, ELK3 (Homo sapiens, UniProt P41970 1-407)
# T6 sequence: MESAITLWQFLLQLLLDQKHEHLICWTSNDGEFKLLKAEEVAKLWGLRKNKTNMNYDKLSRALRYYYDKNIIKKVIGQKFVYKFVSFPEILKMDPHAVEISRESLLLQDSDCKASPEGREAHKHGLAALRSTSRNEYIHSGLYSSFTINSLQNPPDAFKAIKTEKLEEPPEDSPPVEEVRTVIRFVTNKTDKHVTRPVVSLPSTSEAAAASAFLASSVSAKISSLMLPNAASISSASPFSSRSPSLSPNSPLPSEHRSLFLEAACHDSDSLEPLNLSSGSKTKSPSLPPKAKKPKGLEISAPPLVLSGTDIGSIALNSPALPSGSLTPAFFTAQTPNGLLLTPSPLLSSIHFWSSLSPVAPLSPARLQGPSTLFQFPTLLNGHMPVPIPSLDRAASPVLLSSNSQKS
# Method in brief: as §1
sequence,measurement,setting,value
ACATTT,binding signal,FLI1,"1.63 fold enrichment (6-mer frequency, TF over GST control)"
same,binding signal,ELK1,"1.48 fold enrichment (6-mer frequency, TF over GST control)"
same,binding signal,GABPA,"1.43 fold enrichment (6-mer frequency, TF over GST control)"
same,binding signal,ERG,"1.56 fold enrichment (6-mer frequency, TF over GST control)"
same,binding signal,ELF1,"1.46 fold enrichment (6-mer frequency, TF over GST control)"
same,binding signal,EHF,"1.49 fold enrichment (6-mer frequency, TF over GST control)"
same,binding signal,SPI1,"1.41 fold enrichment (6-mer frequency, TF over GST control)"
same,binding signal,SPIB,"1.53 fold enrichment (6-mer frequency, TF over GST control)"
same,binding signal,ELK3,"1.36 fold enrichment (6-mer frequency, TF over GST control)"
